# Reference: PubChem BioAssay AID1259415 (National Center for Advancing Translational Sciences (NCATS), 2018)
# The campaign covered roughly 410,000 compounds. About 18,000 (4.4%) were called active. About 7% were inconclusive and are not listed. No stated cut-off is given here; in the data, active means activity change below about -60%; inconclusive means no clear call, values can overlap the other calls; inactive means above about -39%. Many of the other results were omitted from the sample, so actives are more common in it than they were.
# Assay: qHTS Assay for inhibitors of the human cytomegalovirus (HCMV)
# Conditions: HFF cells, HCMV-luciferase reporter, 72 h; at 57.5 µM; stronger effect = lower value
# Outline: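 Luciferase read-out from HCMV-luciferase-infected HFFs (MOI 1 PFU/cell) 72 h post infection at 37C; compounds added after 16 h cell attachment; activity normalized between buffer-only basal and Salinomycin (10uM) inhibitor controls.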
# On the % scale 0 is the no-effect control and ±100 the full control effect.
row,SMILES,"activity change, negative = inhibition"
1,COc1ccc(-c2csc(NC3OC(=O)c4ccccc43)n2)cc1 (stereo not given),-107% (active)
2,OC(c1ccccc1)c1nc(-c2cnc3ccccc3c2)cs1 (stereo not given),184% (inactive)
3,O=C1CC(c2ccccc2)=NN1c1ccc([N+](=O)[O-])cc1,-78% (active)
4,CC1CC(C)CN(CC(=O)Nc2ccc(S(N)(=O)=O)cc2)C1 (stereo not given),-88.1% (active)
5,Cc1cc(C)c(-c2n[nH]c3c2C(c2ccccc2F)N(CCO)C3=O)c(O)c1 (stereo not given),25.7% (inactive)
6,COc1ccc(CC(=O)Nc2ccc3c(c2)CCC3)cc1S(=O)(=O)N1CCOCC1,-10.6% (inactive)
7,CCc1nnc(SCC(=O)Nc2cc(OC)ccc2OC)nc1CC,0% (inactive)
8,COCCn1c(C)cc(C2=NNC(=Nc3ccc(F)cc3)SC2)c1C,-107% (active)
9,O=C(COc1ccc(NC(=O)c2ccccc2[N+](=O)[O-])cc1)c1ccc(F)cc1,-16.6% (inactive)
10,Cc1ccc(NC(=O)Cc2ccc(NC(=O)N3CCCCc4ccccc43)cc2)cc1,2.61% (inactive)
11,O=C(NCc1nnc(SCC(=O)N2CCC(Cc3ccccc3)CC2)o1)c1ccco1,-25.7% (inactive)
12,Cc1cccc(CN2CCN(C3CN(Cc4ccccc4)S(=O)(=O)C3)CC2)c1 (stereo not given),-24.1% (inactive)
13,CCCCN(C(=O)C1=NN(c2cc(C)ccc2C)C(=O)CC1)c1c(N)n(CCC)c(=O)[nH]c1=O,8.37% (inactive)
14,CCC(C)(C)n1nnnc1C(c1ccc(OC)c(OC)c1)N1CCN(C(=O)c2ccco2)CC1 (stereo not given),-20.3% (inactive)
15,CC(C)NC(=O)C(=O)NCCCOC(C)C,-7.97% (inactive)
16,COc1cc(CN(CC2CCCO2)C(=O)c2ccccc2F)cc(OC)c1OC (stereo not given),-11.3% (inactive)
17,CC(C)[C@@H](C(=O)OCC(=O)c1ccc2c(c1)NC(=O)CO2)N1C(=O)c2ccccc2C1=O,43.1% (inactive)
18,O=C(/C=C/c1c(F)cccc1Cl)Nc1nn[nH]n1,-8.32% (inactive)
19,Cc1csc2nc(COc3ccc(NC(=O)COc4ccccc4)cc3)cc(=O)n12,-18.6% (inactive)
20,O=C(Nc1cc(Cl)cc(Cl)c1)c1ccc2c(c1)N(Cc1cccc(Cl)c1)C(=O)c1ccccc1S2=O (stereo not given),16.5% (inactive)
21,O=[N+]([O-])c1cccc(/C([O-])=C(/C(=S)Nc2ccccc2F)[n+]2ccccc2)c1,18% (inactive)
22,CN1CCN(c2oc(-c3ccc(COc4ccc(Cl)cc4)o3)nc2C#N)CC1,-31.4% (inactive)
23,COc1ccc(CNc2nc(-c3ccccc3)nn2C(=O)c2ccccc2OC)cc1,-16.2% (inactive)

row,SMILES,"activity change, negative = inhibition"
1,COc1cccc(Nc2nc3ccccc3c3nncn23)c1,15% (inactive)
2,O=C(NCc1ccncc1)c1cccc(NS(=O)(=O)c2ccc(F)c(F)c2)c1,-101% (active)
3,Cn1cnc(C(F)(F)F)c1-c1ccc([N+](=O)[O-])cc1,-9.95% (inactive)
4,COc1ccc(C(CCN(Cc2ccc(OC)c(OC)c2)C(=O)CCl)c2ccccc2)cc1 (stereo not given),-91.8% (active)
5,C/C(=N\NC(=O)Cc1ccc(Cl)cc1)c1ccccn1,-98.9% (active)
6,COc1ccc(CCNC(=O)COC(=O)Cc2ccccc2F)cc1,3.43% (inactive)
7,CCOc1ccccc1-n1c(SCC(=O)NCc2ccco2)nnc1-c1ccncc1,24.1% (inactive)
8,CCN1CCN(c2ncc3c(n2)CC(c2ccccc2O)CC3=O)CC1 (stereo not given),-2.14% (inactive)
9,Cn1c(SCC(=O)Nc2cccc(O)c2)nnc1-c1ccc(S(=O)(=O)N2CCOCC2)cc1,-70.3% (active)
10,CN1c2ccc(Cl)cc2-c2nc(SCC(=O)Nc3cc(F)ccc3F)ncc2S1(=O)=O,-32.3% (inactive)
11,COc1cc(OC)cc(C(=O)N[C@H](C(=O)Nc2nc3ccccc3[nH]2)C(C)C)c1,-77% (active)
12,CC1CCN(S(=O)(=O)c2ccc3c(c2)N(CC(=O)NCCc2ccccc2)C(=O)CO3)CC1,-11.1% (inactive)
13,Cc1cc(C)n2nc(C(=O)Oc3ccc4c(c3)OCO4)nc2n1,12.7% (inactive)
14,O=C(Cn1cnc2ccccc2c1=O)NNC(=O)c1ccccc1F,-0.88% (inactive)
15,COc1cc(Cl)c(C)cc1NC(=O)COC(=O)c1cc(SC)ccc1Cl,4.92% (inactive)
16,CCN(c1ccc(Cl)cc1)S(=O)(=O)c1nnc(NC(=O)c2ccco2)s1,39.9% (inactive)
17,Cc1ccccc1OCc1nc2c3cnn(-c4ccccc4F)c3ncn2n1,2.88% (inactive)
18,CCC(=O)c1ccc(OCC(=O)N2CCN(CC(=O)Nc3ccc(C)cc3)CC2)cc1,6.75% (inactive)
19,COc1ccccc1OCCC(=O)OCC(=O)NCc1ccccc1,14.2% (inactive)
20,O=C(C1COc2ccccc2O1)N(Cc1cccnc1)c1nc2c(F)cc(F)cc2s1 (stereo not given),0% (inactive)
21,NS(=O)(=O)c1ccc(CCNC(=O)CCCCCn2c(=O)[nH]c3ccccc3c2=O)cc1,34% (inactive)
22,CCc1nn(CC(=O)N2CCN(c3cccc(C(F)(F)F)c3)CC2)c(=O)c2cc3occc3n12,-6.95% (inactive)
